Results from PubChem BioAssay (EPA / NIEHS).
The source made the active and inactive calls. How the source made its calls: active means hit-call score of the fitted dose curve at least 0.9, where 1 is the maximum; inactive means score below 0.9.

Assay: ATG_CMV_CIS: Attagene CIS-FACTORIAL HepG2 Assay for human CMV (Internal Marker) (AID 2282928);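 further: endpoint acts as a background internal control marker rather than a target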
Conditions: HepG2 CMV promoter reporter, transcription factor profiling; actives raise or lower the signal
Experimental: ATG_CIS is a cell-based, multiplexed-readout assay that uses HepG2, a human liver cell line, with measurements taken at 24 hours after chemical dosing in a 24-well plate.ATG_CMV_CIS is one of 52 assay component(s) measured or calculated from the ATG_CIS assay. It is designed to make measurements of mRNA induction, a form of inducible reporter, as detected with fluorescence intensity signals by Reverse transcription polymerase chain reaction (RT-PCR) and Capillary electrophoresis technology.Data from the assay component ATG_CMV_CIS was analyzed into 1 assay endpoint. This assay endpoint, ATG_CMV_CIS, was analyzed with bidirectional fitting relative to DMSO as the negative control and baseline of activity. Using a type of inducible reporter, measures of mRNA for gain or loss-of-signal activity can be used to understand the background control at the transcription factor-level as they relate to the gene . Furthermore, this assay endpoint can be referred to as a secondary readout, because this assay has produced multiple assay endpoints where this one serves a background control function. To generalize the intended target to other relatable targets, this assay endpoint is annotated to the background measurement intended target family, where the subfamily is internal marker.
Human liver HepG2 cells are transiently transfected with multiple reporter transcription units (MRTUs) in 6-well plates using FuGene 6 reagent (Roche; 3 ml FuGene/1 mg DNA). The MRTU constructs are regulated by a cis-regulating element (promoter). […] A major difference between the CIS and TRANS system is that in CIS activities of endogenous TFs are measured, whereas the TRANS assay evaluates changes in activities of exogenous, chimeric NR-Gal4 proteins. […] At the end of 24 hour incubation, total RNA was isolated using TriZol reagent (Invitrogen). The isolated RNA is then reverse-transcribed using oligo(dT) primer and Mo-MLV reverse transcriptase (Invitrogen) with DNAse I (Ambion) treatment for 30 min. The one-tenth of the produced cDNA was amplified by PCR using Taq DNA polymerase (Invitrogen) and two reporter sequence-specific primers. The PCR products were fluorescently labeled by primer extension with 6-arboxyfluorescein (6-FAM) 5'-labeled reporter sequence-specific primer (2 min at 95 C, 20 s at 68 C and 10 min at 72 C) and these products were digested with 5U of HpaI (New England Biolabs) for 2h at 37 C. The fragments were purified using Qiaquick PCR columns (Qiagen), analyzed on an ABI 3130xL genetic analyzer (Applied Biosystems) with peak positions identified by using a set of X-rhodamine (ROX)-labeled MapMarker1000 molecular weight standards (BioVentures). The raw capillary electrophoresis data was processed using Attagraph software (Attagene).

outcome, inactive:
O=C(O)CCSCCC(=O)O
OC[C@H]1O[C@H](O[C@]2(CCl)O[C@H](CCl)[C@@H](O)[C@@H]2O)[C@H](O)[C@@H](O)[C@H]1Cl
CC(C)C[C@H]1C(=O)N2CCC[C@H]2[C@]2(O)O[C@](NC(=O)[C@@H]3C=C4c5cccc6[nH]c(Br)c(c56)C[C@H]4N(C)C3)(C(C)C)C(=O)N12
CCCc1ccccc1O
COC(C)CCO (stereo not given)
CCCCCCCCCOC(C)=O
CN1[C@@H]2CC(OC(=O)[C@H](CO)c3ccccc3)C[C@H]1[C@@H]1O[C@@H]12 (stereo not given in full)
CC(CCO)CCCC(C)(C)O (stereo not given)
CC(C)=CCC[C@H](C)CC=O
CCCCCCOC(=O)CC
NC(=O)NC1NC(=O)NC1=O (stereo not given)
COc1cc2ncnc(Nc3cccc(Cl)c3)c2cc1OC
CC(=O)Nc1ccc(C)cc1C
Cc1ccc(O)c(C(C)(C)C)c1
Sc1nc(S)nc(S)n1
CC1(C)[C@@H]2CC[C@@]1(C)[C@H](O)C2
O=c1[nH]c(=O)n([C@H]2CCCO2)cc1F
Cc1ccc(C=O)s1
CC(C)(COC(=O)c1ccccc1)COC(=O)c1ccccc1
COc1cc(C=O)ccc1OC(=O)C(C)C
C=O
Nc1cc([N+](=O)[O-])ccc1O
CC(C)=CCCC(C)CC=O (stereo not given)
COC(=O)OC
CCCCNC(=O)NS(=O)(=O)c1ccc(C)cc1
COc1nc(C)nc(N)n1
CC(CN1c2ccccc2Sc2ccccc21)N(C)C (stereo not given)
C[C@]12CC[C@H]3[C@@H](CCC4=CC(=O)CC[C@@]43C)[C@@H]1CC[C@@H]2C(=O)CO
CCCC(=O)OCCC(C)CCC=C(C)C (stereo not given)
O=C[C@H](O)[C@H](O)[C@H](O)CO
O=C(OCc1ccccc1)C(=O)OCc1ccccc1
CO[Si](C)(OC)c1ccccc1

AC50, active:
O=C=NC1CCC(CC2CCC(N=C=O)CC2)CC1 (stereo not given) 64.8 µM
c1ccc2sc(SN(C3CCCCC3)C3CCCCC3)nc2c1 8.13 µM
CCCCCCCCCCCCOCCO 33.4 µM
C=CC(=O)OCCn1c(=O)n(CCOC(=O)C=C)c(=O)n(CCOC(=O)C=C)c1=O 9.12 µM
CSc1nc(NC2CC2)nc(NC(C)(C)C)n1 60.5 µM
CNCCCC12CCC(c3ccccc31)c1ccccc12 11.1 µM
O=c1cc(-c2ccccc2)oc2cc(O)cc(O)c12 3.31 µM
Clc1nc(C(Cl)(Cl)Cl)c(Cl)c(Cl)c1Cl 24.9 µM
